Bioassay records: PubChem, The Scripps Research Institute Molecular Screening Center
Hits are enriched below; roughly 3.4% of the tested compounds scored in any of these assays.
PAFAH2 inh = inhibitors of human PAFAH2; Q99487; recombinant PAFAH2, FP-rhodamine activity probe, fluorescence polarization; inhibition, % at 3.39 µM; 340,000 tested, 0.99% active; AID 492956;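 active = inhibition above the mean over all tested compounds plus 3 SD, cut at about 30% in these data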;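 also: inhibitors block probe labeling of enzyme so polarization drops; 0% = enzyme with DMSO and 100% = wells lacking PAFAH2 protein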
pPAFAH FP inh = pPAFAH (human) enzyme inhibition; Q13093; recombinant pPAFAH, FP-rhodamine probe fluorescence polarization; inhibition, % at 3.39 µM; 330,000 tested, 1.5% active; AID 463082;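 active = inhibition above the mean inhibition across the screen plus 3 SD, cut at about 25% in these data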;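 also: inhibitors block binding of the rhodamine activity-based probe so polarization drops; 0% = enzyme with DMSO and 100% = wells lacking pPAFAH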
PAFAH1B2 FP inh = inhibitors of human PAFAH1B2; P68402; inhibition, % at 3.39 µM; 340,000 tested, 1.2% active; recombinant PAFAH1B2, FP-rhodamine activity probe, fluorescence polarization;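 active = inhibition above the mean of all tested compounds plus 3 SD, cut at about 24% in these data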;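 also: 0% = enzyme with DMSO and 100% = wells lacking PAFAH1B2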
PAFAH1B3 inh = blocks human PAF acetylhydrolase 1B catalytic subunit 3 | AID 492972 | 340,000 tested, 0.28% active | inhibition, % at 3.39 µM | Q15102 | recombinant PAFAH1B3, FP-rhodamine probe, fluorescence polarization;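 active = inhibition above the screen-wide average of all tested compounds plus 3 SD, cut at about 25% in these data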;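 also: 0% = enzyme with DMSO only and 100% = wells lacking PAFAH1B3 protein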
PP5 inh = PP5 (human) phosphatase inhibition; purified PP5c, OMFP substrate fluorescence; inhibition, % at 6.7 µM; 320,000 tested, 0.18% active;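 active = inhibition above the campaign's mean inhibition across all tested compounds plus 3 SD, cut at about 9.5% in these data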;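 also: 0% = DMSO only and 100% = 100 µM cantharidin control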
Target sequence (P53041 whole entry, looked up): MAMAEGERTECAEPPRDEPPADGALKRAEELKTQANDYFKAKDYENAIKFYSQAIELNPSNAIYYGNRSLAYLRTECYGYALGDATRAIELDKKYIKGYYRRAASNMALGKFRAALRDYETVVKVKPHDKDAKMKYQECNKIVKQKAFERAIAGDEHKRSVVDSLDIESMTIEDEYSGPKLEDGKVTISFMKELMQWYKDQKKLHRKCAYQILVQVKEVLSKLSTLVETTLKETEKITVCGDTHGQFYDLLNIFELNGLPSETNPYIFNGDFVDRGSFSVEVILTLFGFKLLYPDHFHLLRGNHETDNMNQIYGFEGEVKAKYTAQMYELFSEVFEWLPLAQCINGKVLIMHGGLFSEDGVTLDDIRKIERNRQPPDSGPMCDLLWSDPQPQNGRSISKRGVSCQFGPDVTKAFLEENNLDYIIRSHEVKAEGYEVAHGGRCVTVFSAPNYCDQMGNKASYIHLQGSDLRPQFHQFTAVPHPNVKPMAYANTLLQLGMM
PP1 inh = counter-screen for PP5 inhibitors: inhibitors of human PP1-alpha. purified PP1alpha, OMFP fluorescence. inhibition, % at 6.7 µM. 320,000 tested, 0.9% active;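 active = inhibition above the mean inhibition of all tested compounds plus 3 SD, computed separately for each screening campaign, cut at about 15% in these data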
PAFAH2 confirm = PAFAH2 (human) inhibition, confirmed; shares compounds with PAFAH2 inh; recombinant PAFAH2, FP-rhodamine activity probe, fluorescence polarization; inhibition, % at 3.39 µM; 2,300 tested, 65% active; AID 493030;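 active = mean inhibition over three repeats above a set limit taken from the earlier primary screen, cut at about 30% in these data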;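 also: inhibitor blocks binding of rhodamine activity probe so polarization falls; 0% = enzyme with DMSO and 100% = wells lacking PAFAH2 protein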
The depositor's hits bear a star; . = not tested or not shown.

SMILES	PAFAH2 inh	pPAFAH FP inh	PAFAH1B2 FP inh	PAFAH1B3 inh	PP5 inh	PP1 inh	PAFAH2 confirm
COc1ccc(-c2nnc(SCC(=O)Nc3sc4c(c3C#N)CCCC4)n2-c2ccccc2)cc1	1.4	2.9	3.4	1.0	1.9	-2.3	.
Cc1ccccc1NC(=O)COC(=O)c1ccccc1SCC(=O)N1CCCC1	43.5*	4.8	5.7	-4.3	1.3	-3.5	41.1*
CCN(CC(=O)Nc1ccc(NC(C)=O)cc1)CC(=O)Nc1ccc(Cl)c(Cl)c1	-2.0	-1.9	7.7	14.6	-0.5	2.7	.
Cc1c(Cl)cccc1N=Cc1ccc([N+](=O)[O-])s1	71.1*	11.0	13.2	13.5	4.2	0.3	8.3
Nc1c(C(=O)NCC2CCCO2)c2nc3ccccc3nc2n1/N=C/c1ccncc1 (stereo not drawn)	2.2	.	1.5	1.1	.	.	.
O=C(Cc1ccc(-c2ccccc2)cc1)Nc1ncccc1O	32.3*	20.6	1.7	0.9	-1.8	0.9	23.5
CCOc1ccc(NC(=O)COC(=O)c2cc(C)oc2C)cc1	56.9*	0.1	1.5	5.6	.	.	52.7*
Cc1cc(C)cc(SCc2noc(C(=O)NCC3CCCO3)c2C(=O)O)c1 (stereo not drawn)	36.3*	-0.1	7.2	9.2	0.9	-3.1	28.7
CC(=O)Nc1c(Br)cc2c(c1Br)C(=O)c1ccccc1-2	3.2	.	7.0	5.0	.	.	.
CC(NC(=O)COC(=O)C1CC1C)c1cccc(Cl)c1 (stereo not drawn)	36.1*	7.1	-0.2	7.5	.	.	23.1
O=C(COC(=O)/C=C/c1ccc(F)cc1)NCc1cccs1	61.7*	5.5	2.3	5.3	1.8	-1.9	46.6*
COc1ccccc1C/C(N)=N/OC(=O)c1ccc2c(c1)OCO2	76.6*	0.3	3.1	0.8	0.1	6.8	79.4*
CC(C)=CC(=O)OCC(=O)Nc1ccc(SC(F)F)cc1	78.3*	21.3	0.3	1.2	-0.4	1.6	84.6*
O=S(=O)(NCC1COc2ccccc2O1)c1ccccc1F (stereo not drawn)	9.7	3.4	6.3	2.4	.	.	.
CN(C)c1nc(N)nc(/C(C#N)=C/C2CC3C=CC2C3)n1 (stereo not drawn)	4.1	3.8	-2.3	-0.8	-1.0	-4.8	.
O=C(OCc1cn(-c2ccc(Cl)cc2)nn1)c1ccccc1	69.4*	10.1	5.0	4.0	-2.0	-0.7	69.4*
COc1ccc(/C(N)=N/OC(=O)Cc2cccs2)cc1OC	-1.1	14.1	-3.5	9.1	1.2	1.8	.
O=C(NCCCN1CCC(Cc2ccccc2)CC1)C1CCC(=O)N1C1CCCC1 (stereo not drawn)	-1.6	2.6	3.5	4.4	-0.1	-1.7	.
COc1ccc(/C=C/C(=O)OCC(=O)Nc2cccc(C(C)=O)c2)cc1	90.2*	-1.1	0.1	0.9	0.7	-2.5	80.6*
CCOc1ccc(C(=O)OCC(=O)Nc2ccc(SC(F)F)cc2)cc1OCC	80.1*	10.9	-0.2	-2.0	1.1	8.2	77.1*
COc1ccc([C@@H]2CC=C(C(=O)O)[C@H](c3ccc(C(C)(C)C)cc3)N2S(=O)(=O)c2ccc(C)cc2)cc1OC	-2.7	3.1	13.2	-1.7	.	.	.
CCCS(=O)(=O)c1c(S(=O)(=O)CCC)c2ccc(C(N)=O)cn2c1C(=O)c1ccccc1	34.3*	.	-3.8	3.4	.	.	24.1
N#CCC(=O)Nc1ccc(C(=O)OCC(=O)N(C2CCCCC2)C2CCCCC2)cc1	-6.4	2.8	-1.9	-2.3	1.7	4.2	.
O=C(COC(=O)C1CC1)NCc1ccccc1Cl	58.3*	4.6	4.9	-0.2	-1.9	-5.4	51.6*
COc1ccccc1CNC(=O)COC(=O)c1cc(C)oc1C	6.7	2.1	1.2	6.9	0.4	4.8	.
O=C(OCC(=O)N1CCOCC1)c1cc(F)c(F)cc1Cl	-3.2	1.8	1.2	-1.8	0.1	-2.9	.
O=C(CN1C(=O)C2CC=CCC2C1=O)Nc1nnc(SCc2c(Cl)cccc2Cl)s1 (stereo not drawn)	77.8*	11.8	9.1	-0.2	-0.7	6.2	74.3*
COc1cc(/C=C/C(=O)OCC(=O)NC(C)c2ccccc2)cc(OC)c1OC (stereo not drawn)	30.8*	4.8	3.3	7.6	.	.	14.1
Cc1ccc(N/N=C/c2c(O)cc(C)oc2=O)cc1	5.2	2.1	6.1	2.6	-3.3	0.2	.
